Assay results reported in PubChem BioAssay AID778 (Sanford-Burnham Center for Chemical Genomics, 2007).
In all, about 96,000 compounds went through this assay and about 20,000 (21%) were called active. Only a sample is shown. A number with no mark means an inactive call.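 Rule for the calls: active = CYP2C19 inhibition above a set limit at 5 µM in the primary screen (cut at about 50% in these data); inactive = the rest.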

Target: Cytochrome P450 2C19 (Homo sapiens) (UniProt P33261)
Assay: blockers of cytochrome P450 2C19 activity – biochemical, luminescence, ADME assay, primary screen (AID 778);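 note: plate controls were negative control wells for no effect and 2.5 mM tranylcypromine positive control for full effect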
Details: CYP2C19 Supersomes, luciferin-H EGE luminescence, 30 min; at 5 µM; hits give high values

Cytochrome P450 2C19 (Homo sapiens), sequence (P33261 whole entry, looked up): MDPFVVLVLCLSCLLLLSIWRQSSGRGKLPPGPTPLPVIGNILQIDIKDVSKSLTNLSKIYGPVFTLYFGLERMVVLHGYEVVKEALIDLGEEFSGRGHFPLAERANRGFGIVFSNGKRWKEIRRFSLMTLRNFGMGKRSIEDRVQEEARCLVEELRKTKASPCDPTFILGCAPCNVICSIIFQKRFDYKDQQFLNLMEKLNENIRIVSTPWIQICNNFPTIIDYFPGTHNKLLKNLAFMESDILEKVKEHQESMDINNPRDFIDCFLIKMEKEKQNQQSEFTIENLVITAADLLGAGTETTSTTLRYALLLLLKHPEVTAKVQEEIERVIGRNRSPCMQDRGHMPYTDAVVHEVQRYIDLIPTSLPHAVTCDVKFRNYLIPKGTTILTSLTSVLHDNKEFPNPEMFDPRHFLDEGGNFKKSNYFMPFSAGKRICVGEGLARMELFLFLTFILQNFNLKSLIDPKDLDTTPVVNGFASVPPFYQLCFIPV

Structure (SMILES) | inhibition
COC(=O)C(C)N(C#N)c1nc(C)nc(C)n1 (stereo not given) | 15.2%
Cc1ccc(NC2=NC(c3ccccc3)n3c(nc(C)cc3=O)N2)cc1 (stereo not given) | 42.1%
CCOc1ccc2nc(N3CCCN(C(=O)Nc4ccccc4C)CC3)c(C#N)cc2c1 | 89.4% (active)
Nc1ccc(-c2sc(N)nc2-c2ccccc2)cc1 | 61.8% (active)
Cc1ccc(C(=O)Nc2ccccc2C(=O)NC2CCCCC2)cc1S(=O)(=O)N1CCOCC1 | 21.5%
CCOC(=O)Cn1c(SC)nc2sc3c(c2c1=O)CC(C)(C)OC3 | 8.2%
CCCOc1ccc2c3c(c(=O)oc2c1OCCC)CCC3 | 49.9%
CN1CCN(S(=O)(=O)c2ccc(NC(=O)C3CCCO3)cc2)CC1 (stereo not given) | 3.5%
CCOc1ccc2[nH]c(=O)c(CN(CCCO)C(C)=O)cc2c1 | -11.4%
CCOc1cc2[nH]c(=S)n(CCCN3CCCC3=O)c(=O)c2cc1OCC | 6.7%
CN(C)c1ccnc2sc3c(=O)n(Cc4ccccc4)cnc3c12 | 27.4%
Cc1cccc(S(=O)(=O)CC(=O)Nc2nc(-c3ccccc3)cs2)c1 | 35.4%
Cc1onc(-c2c(Cl)cccc2Cl)c1C(=O)c1c[nH]c(C(=O)NC2CC2)c1 | 0.9%
OC(COc1ccccc1)Cn1cc(Br)cn1 (stereo not given) | 54.1% (active)
Cc1cccc(NC(=O)N(Cc2cc3cc(C)cc(C)c3[nH]c2=O)CC2COCCO2)c1 (stereo not given) | 76.8% (active)
CCOC(=O)c1cc2c(ccn2C)n1CC(=O)N1CCC(C)CC1 | 55.4% (active)
Cc1cc(C)c([N+](=O)[O-])cc1-c1ccc(/C=N/NC(=O)c2nonc2N)o1 | 3.8%
CCn1c2ccccc2c2cc(NC(=S)N3CCOCC3)ccc21 | 11.1%
CC(=O)NC1=NC(=O)CS1 | 6%
Cc1nc(NCc2ccccc2)c(C(N)=O)c2c1COC(C)(C)C2 | 48.5%
Cc1cc(C)cc(NC(=O)N2CCC(NC(=O)c3ccc(F)cc3)CC2)c1 | -9.5%
CCC(CC)C(=O)N1CC(=O)Nc2ccc(Br)cc2C1c1ccccc1 (stereo not given) | 47.6%
Cc1oc(-c2ccccc2Cl)[n+]([O-])c1C | 8.4%
COc1cc(-c2nn3c(-c4cccc(C)c4)nnc3s2)cc(OC)c1OC | 79.2% (active)
Cc1ccc(S(=O)(=O)N2CCC(C(=O)OCC(=O)N3CC(=O)Nc4ccccc43)CC2)cc1 | 62.2% (active)
COC(=O)c1ccccc1NC(=O)C1CCN(S(=O)(=O)c2cc(OC)ccc2OC)CC1 | 93.5% (active)
COc1ccc(OC)c(/C=N/NC(=O)CSc2nnc(C)n2-c2ccccc2)c1 | 23.2%
COc1ccc2c(c1)CCc1c(C(=O)Nc3c(C)n(C)n(-c4ccccc4)c3=O)noc1-2 | 25.7%
CCCCCCCCOC1OC(CO)C(O)C(O)C1NC(C)=O (stereo not given) | -4.2%
O=C(O)c1ccccc1NC(=S)NC(NC(=O)c1ccccc1[N+](=O)[O-])C(Cl)(Cl)Cl (stereo not given) | 2%
